From PubChem BioAssay (NCATS) come the findings set out here.

The structures appear in SMILES notation. Inconclusive results are not listed. A number with no mark means an inactive call. Calls of active or inactive are those of the source. Calls come from the whole dose curve; as a rule, active = well fitted cell-killing curve with a large enough effect; inconclusive = small, poorly fitted or top-dose-only effect; inactive = flat fitted curve, though single readings scatter.

Test [1] in a line: Cellular viability qHTS for adrenocortical cancer (ACC) cell line SW-13 (AID 1963989).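 For activity (max response): cells grown in serum-free medium with ITS supplement; % is set by controls: 0 for no effect and ±100 for the full control effect.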 Note: nearly all actives have a fitted effect of over 65% in size. Conditions: SW-13 ACC cells viability, CellTiter-Glo, 48 h; activity (max response): stronger effect = lower value. Summed up:
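Here, serum-free SW-13 cultures were dosed up to 46 uM. Following 48 h, ATP-dependent luminescence (CellTiter-Glo) reported viable cells, and logistic modeling produced IC50 values.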
A general note: In qHTS, concentration-response curves come from the screen itself.

The nature of test [2]: Cellular viability qHTS for adrenocortical cancer (ACC) cell line NCI-H295R (AID 1963990).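 For activity change, negative = viability loss: 0% = DMSO only wells and -100% = full killing with cytotoxic reference compound.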 Note: nearly all actives have a fitted effect of over 60% in size. In outline:
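Viability of NCI-H295R after 48 h of treatment (final up to 46 uM) measured through cellular ATP luminescence.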
Potency is the fitted concentration of half-maximal effect.

Consider `CC(=O)Oc1ccc(C(=C2CCCCC2)c2ccc(OC(C)=O)cc2)cc1`, for which the activity (max response) in test [1] was -5.44%. Also, in test [2], the Potency entry is “inactive”.
Take `CC[C@H](c1ccc(O)cc1)[C@@H](CC)c1ccc(O)cc1`: the results for the Potency in test [1] and in test [2] were 5.17 µM (active) and 2.59 µM (active), respectively.
Take `Cc1nnc(SCC2=C(C(=O)O)N3C(=O)[C@@H](NC(=O)Cn4cnnn4)[C@H]3SC2)s1`: in test [1], the activity (max response) was 10%. Moreover, the Potency entry in test [2] is “inactive”.
For the compound `COc1cc(/C=C(\C#N)C(=O)Nc2nnc(C(F)(F)F)s2)ccc1OCc1ccc(C(F)(F)F)cc1C(F)(F)F`, in test [1], the activity (max response) was -15.8%. In test [2], the Potency entry is “inactive”.
Taken in the same sequence, the figures for `O=C(OCC(COC(=O)c1cccnc1)(COC(=O)c1cccnc1)COC(=O)c1cccnc1)c1cccnc1` were -1.24% and “inactive”.
The matching figures for `N#C/C(=C1\SCC(c2ccccc2Cl)S1)n1ccnc1` (stereo not drawn): -13.5% and “inactive”.
For the compound `NC(N)=NCCN1CCCCCCC1`, in test [1], the activity (max response) is 5.33%. Further, the activity change, negative = viability loss in test [2] is 7.14% [at 0.587 µM].
Take `O=c1c(-c2ccc(O)cc2)coc2cc(O[C@@H]3O[C@H](CO)[C@@H](O)[C@H](O)[C@H]3O)ccc12`: in test [1], the activity (max response) was -7.43%. Besides, the Potency entry in test [2] is “inactive”.
Take `CC(=O)[C@@]1(O)CC[C@H]2[C@@H]3C[C@H](C)C4=CC(=O)CC[C@]4(C)[C@H]3CC[C@@]21C`: in test [1], the activity (max response) is -1.82%. Further, the Potency entry in test [2] was “inactive”.
Taken in the same sequence, the figures for `C[N+]1(C)CCC(OC(=O)C(O)(c2ccccc2)C2CCCC2)C1` (stereo not drawn) were 7.55% and “inactive”.
Regarding `COc1cc2c3c(n(CCCNCCO)c(=O)c2cc1OC)-c1cc2c(cc1C3=O)OCO2`, the Potency in test [1] was 0.447 µM (active); in test [2] it was 2.82 µM (active).
In the case of `COc1cc(-c2cn(C)c(=O)c3cnccc23)c(OC)cc1CN(C)C`, the activity (max response) in test [1] was 19.4%. Also, the Potency result in test [2] was “inactive”.
The matching figures for `C=C[C@@]1(C)CC(=O)[C@]2(O)[C@@]3(C)[C@@H](O)CCC(C)(C)[C@@H]3[C@H](O)[C@H](OC(C)=O)[C@@]2(C)O1`: 4.29% and “inactive”.
`C[C@]12CC[C@@H]3c4ccc(O)cc4CC[C@H]3[C@@H]1C[C@@H](O)[C@@H]2O`: the activity (max response) in test [1] was -7.09%. Moreover, the Potency entry in test [2] was “inactive”.
With `CC(=O)[C@@]1(O)CC[C@H]2[C@@H]3CCC4=CC(=O)CC[C@]4(C)[C@H]3CC[C@@]21C`, the activity (max response) in test [1] was -6.65%. Further, in test [2], the Potency entry is “inactive”.
For `CC[C@H]1OC(=O)[C@H](C)C(=O)[C@H](C)[C@@H](O[C@H]2O[C@H](C)C[C@H](N(C)C)[C@H]2O)[C@](C)(OC)C[C@@H](C)C(=O)[C@H](C)[C@H]2N(CCCCn3cnc(-c4cccnc4)c3)C(=O)O[C@]12C`, the activity (max response) in test [1] is -18.8%. Also, in test [2], the Potency result was “inactive”.
Regarding `Cc1ccc(C(C)C)cc2c(C)ccc1-2`, the activity (max response) in test [1] is 0.775%. The Potency entry in test [2] is “inactive”.
For `C#CC1(O)CC[C@H]2[C@@H]3CCC4=CCCC[C@@H]4[C@H]3CC[C@@]21C` (stereo partly drawn), the activity (max response) in test [1] is 6.47%. The Potency entry in test [2] is “inactive”.
The matching figures for `CCCCC[C@H](O)/C=C/[C@H]1[C@H](O)CC(=O)[C@@H]1CCCCCCC(=O)O`: 1.24% and “inactive”.
Taken in the same sequence, the figures for `NC(N)=NC(=O)Cc1c(Cl)cccc1Cl` were -7.72% and “inactive”.
Take `Cc1cccc(-c2[nH]c(CNc3ccccc3F)nc2-c2ccc3ncnn3c2)n1`: the activity (max response) in test [1] is -16.8%. Also, in test [2], the Potency entry is “inactive”.
Taken in the same sequence, the figures for `CCOC(=O)c1ccc(O)c(O)c1` were -9.67% and “inactive”.
In the case of `COC(=O)[C@@H]1[C@H]2C[C@H]3c4[nH]c5ccccc5c4CCN3C[C@@H]2CC[C@@H]1O`, the activity (max response) in test [1] is -16.5%. Moreover, the Potency entry in test [2] is “inactive”.
Take `COc1cc(-c2cn(C)c(=O)c3cnccc23)cc(OC)c1CN(C)C`: in test [1], the activity (max response) was -6.63%. In addition, the Potency result in test [2] is “inactive”.
Take `OC[C@H]1O[C@@H](n2cnc3c(=S)nc[nH]c32)[C@H](O)[C@@H]1O`: the Potency is 9.2 µM (active) in test [1] and 2.31 µM (active) in test [2].
On to `C[C@H]1CC2[C@@H]3CCC4=CC(=O)C=C[C@]4(C)[C@@]3(F)[C@@H](O)C[C@]2(C)[C@@]1(O)C(=O)CO` (stereo partly drawn), for which, in test [1], the activity (max response) was -7.86%. Also, the Potency entry in test [2] was “inactive”.
The matching figures for `CCN1C(=O)c2ccccc2C1Nc1ccc(OCCN2CCCCC2)cc1` (stereo not drawn): 0.694% and “inactive”.
On to `N=C1S/C(=C\c2ccc(-c3ccc4c(c3)C(=O)NC4=O)o2)C(=O)N1c1ccc(Br)cc1`, for which the activity (max response) in test [1] was 2.9%. The Potency entry in test [2] was “inactive”.
The matching figures for `O=C(CCCc1ccc2cccnc2n1)NCc1cc(-c2ccc(F)c(C(F)(F)F)c2)no1`: 1.37% and “inactive”.
Turning to `O=C(O)c1ccc(O)c2ncccc12`, the activity (max response) in test [1] was -6.62%. The Potency entry in test [2] was “inactive”.
In the case of `CCOC(=O)OC(C)OC(=O)[C@@H]1N2C(=O)[C@@H](NC(=O)[C@H](N)c3ccccc3)[C@H]2SC1(C)C` (stereo partly drawn), in test [1], the activity (max response) was 4.54%. For the same compound, in test [2], the Potency result is “inactive”.
Take `COc1cc(NS(=O)(=O)c2ccc(N)cc2)nc(C)n1`: the activity (max response) in test [1] was 1.38%. Moreover, the Potency result in test [2] was “inactive”.
The matching figures for `CCCCc1nc(Cl)c(CO)n1Cc1ccc(-c2ccccc2-c2nn[nH]n2)cc1`: 12.4% and “inactive”.
On to `OC1CCC(Oc2cccc3cnc(Nc4ccc5nc[nH]c5c4)nc23)CC1` (stereo not drawn), for which the results for the Potency in test [1] and in test [2] were 7.94 µM (active) and 2.51 µM (active), respectively.
